# Target: T1, ETS1 (UniProt P14921)
# T1 sequence: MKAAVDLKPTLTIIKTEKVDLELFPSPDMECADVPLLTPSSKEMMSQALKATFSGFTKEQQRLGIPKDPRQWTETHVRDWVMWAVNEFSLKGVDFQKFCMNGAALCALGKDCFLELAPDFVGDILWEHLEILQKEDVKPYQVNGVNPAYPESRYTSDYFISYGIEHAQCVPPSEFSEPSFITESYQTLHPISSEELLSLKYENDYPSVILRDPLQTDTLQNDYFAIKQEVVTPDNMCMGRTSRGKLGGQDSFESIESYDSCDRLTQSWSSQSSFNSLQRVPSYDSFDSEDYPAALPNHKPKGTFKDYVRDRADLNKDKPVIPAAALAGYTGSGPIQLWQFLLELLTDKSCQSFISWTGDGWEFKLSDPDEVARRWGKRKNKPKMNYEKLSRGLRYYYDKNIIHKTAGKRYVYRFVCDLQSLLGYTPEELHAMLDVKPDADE
# Experiment: ETS1 binding intensity (PBM fluorescence), ETS1 alone (arbitrary fluorescence units); higher = stronger binding
# Settings: ETS1 concentration 1 nM; RUNX1 concentration 0 nM
# Procedure: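 Cooperative genomic-context PBM: 36-bp genomic probes with neighbouring ETS1 and RUNX1 sites, double-stranded on Agilent 4x180k arrays. Full-length recombinant human ETS1 (1 nM) was incubated alone or with RUNX1 (25 nM) and detected with anti-ETS1 antibody plus Alexa488 secondary. Value is the median fluorescence intensity over 4 replicate spots; the ETS1+RUNX1 data were normalised to the ETS1-only data using probes without RUNX1 sites. The 36-bp variable region sits on the array probe with constant linker/primer flanks that are not printed.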
row,Sequence,ETS1 binding intensity
1,GAAATCCATCACGGATGTGGGCTTTTTGCTCTCATT,1490
2,AGTACGATGGGAGGAAGTGGTTTGTAAGAGGAGGAC,1740
3,CTCGCGATTCCTCTTCCGCTGCGGTCTCCTTAACAC,634
4,CTCCATCTGCCCGGAAAACCGCAGCCGCCCCAACCT,841
5,TATGACCAGGGGAGGGAAGTGACCACAGCATATCAC,466
6,CGCCTCATTTCCTGTGCAACTGCGGTAAAAATAGGA,1860
7,CCATGCACAACAGGATGTGGTTAGACAGTCAAAATT,6700
8,AACCAATCGAGCGGAGGAAACCGCGGCGTTAGCGTG,568
9,TCCCGAGAGCCGGAAGCAGCCGCAGGCCCCGCCACA,3950
10,TGAGCACTGAGCACTTCCTGTGGCTTCTGAAGCTCC,1860
11,CTCTGCCCGCTTCCGCTGGCGGTACCTCAGAGCCGC,919
12,CTTGCTTAACGCTTCCTGAGGGGTGGTTTGGGTTTT,448
13,CCCCTCCCTGCTTCCTGTGTGGTGAGGGGTGATCAG,2040
14,TGGGCCAGCACGTCCGGGTGGTCAGGACGCGCGCTT,458
15,GGACGCCGCCGGAAGCGCGACCCGCACTCCCGGTAG,3650
16,CCAGAAAGCTCCTCCTTCCGCCACAACACGATCACT,538
17,CCTGGGCAAGGCCGGATGCCTGTGGCTTCCAGGCTG,2880
18,AGGAGTGAGGAAGTGAGGCTGGCCTTGTGGGTGTGG,644
19,TGAATATTCTTCCGCACGTACCCACATGGCTCACTT,486
20,ACAGGAAATGTTAGAGGTTGAGTTAGCGGTTATGAG,1620

row,Sequence,ETS1 binding intensity
1,AACAAACCGGATGGGGTTGCCACCCGCAATCTTGTC,2030
2,TTTGAGCGGGCAGGATGTGGTGACAATGATACTGCA,4280
3,TGAGGAGAGCGAGGAAGTGGTTTTCTCTTCGCACAG,691
4,CTGAAGAGGAAATGTATTCCTCATGTTGTGGTTGGC,742
5,CCTCTTGCTGCCTCTTCCTGTGGTCTTTTCTCTGTC,737
6,CCGCCCTCCACCGAGTTCCGGCCACAGAGCGGGCCC,536
7,TGTATGAAAAAAACAGGAAACCACAGAGAACTGAGG,2210
8,AGCGGTGTTTCAGGATGTGAGGGCCCGCAGGAGCCG,666
9,TACCGCTGCTTCCTGCCTGCGCGGTGAGCCTGTGCC,829
10,TGCTCCACTCGGAAGTGGTGCCGCAGCTCTTCGATG,697
11,AGCTTTCCTTTTCCGGTTGCGGCGCCGCGCGTTGAT,1800
12,GAAAGCTGCACTATTTCCTGAGGTTAGAGGTTTAAA,522
13,CCGAGCCGGCCTCTTCCGCCGCAAGTCCCTCCCCAA,548
14,CAGCCTTGCCGGAAGGCAGAGTTTGTGGTCAGACCG,1090
15,CTGTGACACGTGCGGAAGCTGTGGTAAGTGCATCCA,1130
16,TGGCTGGGCAGGAAGGCCTGTGGCTTACGGTTCCTG,551
17,AGAACAAAACAGGAAATAGTGGTTTGCAAAAATATA,5780
18,TGATTAAAAACAGGATGTGGGTGAATAGTCATGCAT,4810
19,AGCACCCCACATCCTGCACCCCACAACCCAGATCCC,510
20,CCAGCCGGAAGCCCCGCCCCCTAGAGGCACCGCGGA,1010

# From the supplement of paper PMC10681739
